Test results taken from PubChem BioAssay (EPA / NIEHS).
Records with an inconclusive call do not appear. Calls of active or inactive are those of the source. The calls were made as follows: active = hit-call score of the fitted dose curve at least 0.9, where 1 is the maximum; inconclusive = response in the unintended direction; inactive = score below 0.9.

target: human Vascular Endothelial Growth Factor Receptor 2 (VEGFR2), KDR (gene 3791) (UniProt P35968); experiment: NVS_ENZ_hVEGFR2: NovaScreen (NVS) Enzymatic Assay for human Vascular Endothelial Growth Factor Receptor 2 (VEGFR2) (AID 2283230)
Outline: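 Cell-free recombinant VEGFR2 kinase, fluorescent substrate with electrophoretic mobility-shift separation; read 1 h after dosing. Screened at 25 uM in duplicate, hits to concentration-response up to 50 uM; loss-of-signal versus DMSO.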

Chain of human Vascular Endothelial Growth Factor Receptor 2 (VEGFR2), KDR (gene 3791) (P35968 whole entry, looked up): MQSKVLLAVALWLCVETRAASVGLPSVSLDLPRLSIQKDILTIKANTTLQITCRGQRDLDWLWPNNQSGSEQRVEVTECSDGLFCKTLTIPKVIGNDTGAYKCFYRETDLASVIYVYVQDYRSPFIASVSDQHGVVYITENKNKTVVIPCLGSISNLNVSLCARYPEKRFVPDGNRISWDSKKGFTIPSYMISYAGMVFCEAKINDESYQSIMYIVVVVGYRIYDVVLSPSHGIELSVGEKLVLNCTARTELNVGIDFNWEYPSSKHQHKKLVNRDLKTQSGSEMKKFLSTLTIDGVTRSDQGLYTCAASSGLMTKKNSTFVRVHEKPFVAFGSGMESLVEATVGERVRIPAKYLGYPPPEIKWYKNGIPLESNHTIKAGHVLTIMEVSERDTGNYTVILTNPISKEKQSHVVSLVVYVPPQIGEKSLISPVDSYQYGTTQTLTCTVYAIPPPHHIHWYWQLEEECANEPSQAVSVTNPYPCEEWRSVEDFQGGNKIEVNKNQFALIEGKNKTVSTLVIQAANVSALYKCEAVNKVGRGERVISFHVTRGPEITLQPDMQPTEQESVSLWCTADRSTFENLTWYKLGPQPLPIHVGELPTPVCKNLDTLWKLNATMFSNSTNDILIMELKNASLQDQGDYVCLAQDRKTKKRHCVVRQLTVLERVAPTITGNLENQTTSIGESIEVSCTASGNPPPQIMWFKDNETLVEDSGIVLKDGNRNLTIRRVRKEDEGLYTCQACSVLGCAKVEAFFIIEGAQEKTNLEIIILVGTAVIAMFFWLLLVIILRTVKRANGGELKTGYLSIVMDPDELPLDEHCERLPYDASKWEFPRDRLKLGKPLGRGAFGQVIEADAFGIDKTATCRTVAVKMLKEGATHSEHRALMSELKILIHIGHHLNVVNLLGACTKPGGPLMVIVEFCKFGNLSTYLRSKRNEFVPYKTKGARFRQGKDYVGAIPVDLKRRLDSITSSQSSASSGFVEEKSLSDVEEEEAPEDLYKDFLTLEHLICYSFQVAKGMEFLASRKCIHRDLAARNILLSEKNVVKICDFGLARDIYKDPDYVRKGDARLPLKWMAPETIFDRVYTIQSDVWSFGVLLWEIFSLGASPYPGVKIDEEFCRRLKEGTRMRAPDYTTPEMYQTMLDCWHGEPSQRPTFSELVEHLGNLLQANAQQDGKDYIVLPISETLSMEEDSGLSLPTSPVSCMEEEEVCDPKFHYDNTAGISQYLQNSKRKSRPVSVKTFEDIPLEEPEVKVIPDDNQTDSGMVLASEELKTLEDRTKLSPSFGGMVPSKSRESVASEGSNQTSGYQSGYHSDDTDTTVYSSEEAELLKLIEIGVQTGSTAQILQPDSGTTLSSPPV

SMILES	outcome
O=c1[nH]cc(F)c(=O)[nH]1	inactive
CC(C)(C)c1cc(O)c(C(C)(C)C)cc1O	inactive
CCc1c(C(=O)NN2CCCCC2)nn(-c2ccc(Cl)cc2Cl)c1-c1ccc(Br)cc1	inactive
CCCCCCOCCO	inactive
CN[C@H]1CC[C@@H](c2ccc(Cl)c(Cl)c2)c2ccc(S(N)(=O)=O)cc21	inactive
CCCCCCCCCCCCCO	inactive

target: sheep Cyclooxygenase-2 (Cox2), PTGS2 (gene 443460) (UniProt P79208); experiment: NVS_ENZ_oCOX2: NovaScreen (NVS) Enzymatic Assay for sheep Cyclooxygenase-2 (Cox2) (AID 2283231)
Outline: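 Colorimetric absorbance read-out of COX activity, taken 0.66 hour post-dosing, using native protein from sheep placenta. Single-concentration duplicate screen (25 uM), then singleton concentration-response up to 50 uM for actives.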

Chain of sheep Cyclooxygenase-2 (Cox2), PTGS2 (gene 443460) (P79208 whole entry, looked up): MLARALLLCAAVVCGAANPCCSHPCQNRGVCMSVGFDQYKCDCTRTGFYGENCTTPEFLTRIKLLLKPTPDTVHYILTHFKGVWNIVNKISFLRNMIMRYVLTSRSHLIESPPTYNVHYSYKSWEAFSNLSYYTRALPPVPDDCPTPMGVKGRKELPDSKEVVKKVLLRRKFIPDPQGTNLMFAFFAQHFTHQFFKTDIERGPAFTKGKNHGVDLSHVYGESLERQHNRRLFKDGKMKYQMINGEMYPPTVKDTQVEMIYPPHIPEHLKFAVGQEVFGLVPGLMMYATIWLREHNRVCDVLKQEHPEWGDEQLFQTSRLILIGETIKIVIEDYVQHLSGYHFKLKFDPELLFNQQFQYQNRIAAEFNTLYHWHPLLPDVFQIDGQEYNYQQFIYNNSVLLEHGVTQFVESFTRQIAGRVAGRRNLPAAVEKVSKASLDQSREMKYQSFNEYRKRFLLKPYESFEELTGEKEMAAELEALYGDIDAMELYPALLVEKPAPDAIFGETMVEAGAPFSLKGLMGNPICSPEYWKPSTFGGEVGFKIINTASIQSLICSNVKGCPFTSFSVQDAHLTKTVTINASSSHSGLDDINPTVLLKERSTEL

SMILES	outcome	AC50
CCCCN(CCCC)CCCC	inactive	–
CCOC(=O)C(C)(C)Oc1ccc(Cl)cc1	–	8.26 µM (active)
Nc1ccccc1N	–	14.9 µM (active)
C=CCc1ccc(O)c(OC)c1	–	15.7 µM (active)
Cc1ccc(C)c(O)c1C	–	3.04 µM (active)
CC(=O)OC/C=C(\C)CCC=C(C)C	–	9.67 µM (active)
CC(=O)Oc1ccccc1C(=O)O	inactive	–
